{"source": "PubChem BioAssay (NCI)", "note": "The panel holds about 79,000 compounds, 15% with a hit somewhere; the sample as a whole holds those more often. Activity calls are given as the source filed them. Rule as the data show it: active = growth inhibition above about 70%; inactive = the rest."}
{"assay": "NCI Yeast Anticancer Drug Screen. Data for the rad50 strain (AID 155);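 also: 0% = growth of vehicle-only cultures of the same strain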", "details": "S. cerevisiae rad50 strain growth inhibition; at 50.0 µM; stronger effect = higher value", "procedure,_shortened": "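DNA repair mutant yeast, compound exposure, growth read-out; inhibition is taken relative to vehicle.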"}
{"compound": "CCCCCCCCCCCCCCCCCCNC(=O)NCc1ccncc1", "growth inhibition": "-13.3% (inactive)"}
{"compound": "COCC(=O)c1ccccc1-c1ccccc1", "growth inhibition": "13.6% (inactive)"}
{"compound": "Cn1nc(-c2ccc(Cl)c(Cl)c2)[n+]([O-])c2c(=O)n(C)c(=O)nc1-2", "growth inhibition": "88.8% (active)"}
{"compound": "CC(C)(C)OC(=O)NC(Cc1ccccc1)OCc1ccccc1", "note": "(stereo not given)", "growth inhibition": "-11.3% (inactive)"}
{"compound": "O=C(/C=C/c1ccc([N+](=O)[O-])cc1)NN=C(c1ccccc1)c1ccccc1", "growth inhibition": "-20.4% (inactive)"}
{"compound": "CC(C)N(CSc1ccc([N+](=O)[O-])cc1)CSc1ccc([N+](=O)[O-])cc1", "growth inhibition": "12.3% (inactive)"}
{"compound": "COC(=O)c1c2c(C)ccc(C)c2nc2c(C)ccc(C)c12", "growth inhibition": "-5.6% (inactive)"}
{"compound": "O=C(O)c1nc(Cl)c(Cl)[nH]c1=O", "growth inhibition": "-15.3% (inactive)"}
{"compound": "NC(=O)c1ccc(C(F)(F)F)cc1O", "growth inhibition": "7.6% (inactive)"}
{"compound": "CN(C)/N=C\\c1ccc(C(=O)O)cc1", "growth inhibition": "-4.35% (inactive)"}
{"compound": "CC(=O)NCC(=O)c1ccccc1", "growth inhibition": "12.5% (inactive)"}
{"compound": "Cc1[nH]n(-c2ccccc2)c(=O)c1/C=N\\C(N)=S", "growth inhibition": "-37% (inactive)"}
{"compound": "CCOC(=O)c1ccc(N=c2sc3ccccc3nc2Nc2ccc(C(=O)OCC)cc2)cc1", "growth inhibition": "2.75% (inactive)"}
{"compound": "COC(=O)C(N)Cc1ccc(O)c(O)c1", "note": "(stereo not given)", "growth inhibition": "20.1% (inactive)"}
{"compound": "O=C1CSC(=S)N1", "growth inhibition": "-8.05% (inactive)"}
{"compound": "CCN(CC)C(CC(=O)c1ccccc1)C(=O)c1ccccc1", "note": "(stereo not given)", "growth inhibition": "23.9% (inactive)"}
{"compound": "[N-]=[N+]=NC1CC(n2ccc(N)nc2=O)OC1CO", "note": "(stereo not given)", "growth inhibition": "-3.9% (inactive)"}
{"compound": "CN(C)CCNC(=O)c1cccc2c(Nc3ccc(S(N)(=O)=O)cc3)c3ccccc3nc12", "growth inhibition": "-43.7% (inactive)"}
{"compound": "CCCCc1nc(C)oc1C(C)C", "growth inhibition": "-31.2% (inactive)"}
{"compound": "O=COCCCc1ccccc1", "growth inhibition": "15.8% (inactive)"}
{"compound": "C=CCNC(=O)/C=C/C(=O)O", "growth inhibition": "-8.15% (inactive)"}
{"compound": "CC1=CC=CC(C)(C)C(=O)C1=O", "growth inhibition": "-31.4% (inactive)"}
{"compound": "CCN(CC)CCOC(=O)c1c(C)cc(C)cc1C", "growth inhibition": "-6.3% (inactive)"}
{"compound": "Cc1cc(C)c(NS(=O)c2cccc(Cl)c2)c(C)c1", "note": "(stereo not given)", "growth inhibition": "-29.1% (inactive)"}
{"compound": "CCOC(=O)C(C(=O)c1cccnc1)C(C(=O)OCC)C(=O)c1cccnc1", "note": "(stereo not given)", "growth inhibition": "5.1% (inactive)"}
{"compound": "C=C1CCCCCCCCC/C=C/1SCCCSC", "growth inhibition": "5.6% (inactive)"}
{"compound": "CC1(C)C2CC=C(CCO)C1C2", "note": "(stereo not given)", "growth inhibition": "-2.85% (inactive)"}
{"compound": "CC(=O)c1ccc(N=C2C(=O)Nc3ccccc32)cc1", "growth inhibition": "28.9% (inactive)"}
{"compound": "C[N+]1(C)CCC(C(=O)c2ccccc2)CC1", "growth inhibition": "1.15% (inactive)"}
{"compound": "c1ccc(CNCc2ccccc2)cc1", "growth inhibition": "-2.65% (inactive)"}
{"compound": "COc1cc(CCNC(=O)CC(C)C)ccc1OCc1ccccc1", "growth inhibition": "-14.9% (inactive)"}
{"compound": "O=C(Cl)CCc1ccnc2ccccc12", "growth inhibition": "0.5% (inactive)"}
{"compound": "Cc1nc2ccc(Cl)c(Cl)c2s1", "growth inhibition": "2% (inactive)"}
{"compound": "CC(C)[C@H]1CC[C@@](C)(C(=O)O)C1", "growth inhibition": "12.4% (inactive)"}
{"compound": "CC(C)CCOC(=O)c1ccc(C(C)C)cc1", "growth inhibition": "7.65% (inactive)"}
{"compound": "COc1cccc(/C(Cl)=C(\\C=O)c2cccc(OC)c2)c1", "growth inhibition": "12.8% (inactive)"}
{"compound": "O=[N+]([O-])c1ccc(OP2(Oc3ccc([N+](=O)[O-])cc3)=NP(Oc3ccc([N+](=O)[O-])cc3)(Oc3ccc([N+](=O)[O-])cc3)=NP(Oc3ccc([N+](=O)[O-])cc3)(Oc3ccc([N+](=O)[O-])cc3)=NP(Oc3ccc([N+](=O)[O-])cc3)(Oc3ccc([N+](=O)[O-])cc3)=N2)cc1", "growth inhibition": "-4.5% (inactive)"}
{"compound": "O=C(O)NC(c1ccccc1)C(NC(=O)c1ccccc1)c1ccccc1", "note": "(stereo not given)", "growth inhibition": "-0.45% (inactive)"}
{"compound": "FC1(F)C(F)(F)C(F)(F)C2(F)C(F)(F)C(F)(F)C(F)(F)C(F)(F)C2(F)C1(F)F", "note": "(stereo not given)", "growth inhibition": "-25.2% (inactive)"}
{"compound": "CCC(C)(O)CCC(C)(O)CC", "note": "(stereo not given)", "growth inhibition": "27.6% (inactive)"}
{"assay": "NCI Yeast Anticancer Drug Screen. Data for the mec2-1 strain (AID 157)", "details": "S. cerevisiae mec2-1 strain, at 50.0 µM, stronger effect = higher value", "procedure,_shortened": "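Vehicle-treated cultures served as reference for growth inhibition of compound-exposed mec2-1 yeast.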"}
{"compound": "CCCCCCCCCCCCCCCCCCNC(=O)NCc1ccncc1", "growth inhibition": "1.8% (inactive)"}
{"compound": "COCC(=O)c1ccccc1-c1ccccc1", "growth inhibition": "-2.65% (inactive)"}
{"compound": "Cn1nc(-c2ccc(Cl)c(Cl)c2)[n+]([O-])c2c(=O)n(C)c(=O)nc1-2", "growth inhibition": "92.1% (active)"}
{"compound": "CC(C)(C)OC(=O)NC(Cc1ccccc1)OCc1ccccc1", "note": "(stereo not given)", "growth inhibition": "-25.2% (inactive)"}
{"compound": "O=C(/C=C/c1ccc([N+](=O)[O-])cc1)NN=C(c1ccccc1)c1ccccc1", "growth inhibition": "-16.4% (inactive)"}
{"compound": "CC(C)N(CSc1ccc([N+](=O)[O-])cc1)CSc1ccc([N+](=O)[O-])cc1", "growth inhibition": "5.75% (inactive)"}
{"compound": "COC(=O)c1c2c(C)ccc(C)c2nc2c(C)ccc(C)c12", "growth inhibition": "-41% (inactive)"}
{"compound": "O=C(O)c1nc(Cl)c(Cl)[nH]c1=O", "growth inhibition": "-29.6% (inactive)"}
{"compound": "NC(=O)c1ccc(C(F)(F)F)cc1O", "growth inhibition": "12.6% (inactive)"}
{"compound": "CN(C)/N=C\\c1ccc(C(=O)O)cc1", "growth inhibition": "25.6% (inactive)"}
{"compound": "CC(=O)NCC(=O)c1ccccc1", "growth inhibition": "-2.4% (inactive)"}
{"compound": "Cc1[nH]n(-c2ccccc2)c(=O)c1/C=N\\C(N)=S", "growth inhibition": "-37.9% (inactive)"}
{"compound": "CCOC(=O)c1ccc(N=c2sc3ccccc3nc2Nc2ccc(C(=O)OCC)cc2)cc1", "growth inhibition": "-3.95% (inactive)"}
{"compound": "COC(=O)C(N)Cc1ccc(O)c(O)c1", "note": "(stereo not given)", "growth inhibition": "4.7% (inactive)"}
{"compound": "O=C1CSC(=S)N1", "growth inhibition": "-7.9% (inactive)"}
{"compound": "CCN(CC)C(CC(=O)c1ccccc1)C(=O)c1ccccc1", "note": "(stereo not given)", "growth inhibition": "16.5% (inactive)"}
{"compound": "[N-]=[N+]=NC1CC(n2ccc(N)nc2=O)OC1CO", "note": "(stereo not given)", "growth inhibition": "13.6% (inactive)"}
{"compound": "CN(C)CCNC(=O)c1cccc2c(Nc3ccc(S(N)(=O)=O)cc3)c3ccccc3nc12", "growth inhibition": "4% (inactive)"}
{"compound": "CCCCc1nc(C)oc1C(C)C", "growth inhibition": "-15.8% (inactive)"}
{"compound": "O=COCCCc1ccccc1", "growth inhibition": "-1.85% (inactive)"}
{"compound": "C=CCNC(=O)/C=C/C(=O)O", "growth inhibition": "6.85% (inactive)"}
{"compound": "CC1=CC=CC(C)(C)C(=O)C1=O", "growth inhibition": "-13.2% (inactive)"}
{"compound": "CCN(CC)CCOC(=O)c1c(C)cc(C)cc1C", "growth inhibition": "-9.4% (inactive)"}
{"compound": "Cc1cc(C)c(NS(=O)c2cccc(Cl)c2)c(C)c1", "note": "(stereo not given)", "growth inhibition": "-26.3% (inactive)"}
{"compound": "CCOC(=O)C(C(=O)c1cccnc1)C(C(=O)OCC)C(=O)c1cccnc1", "note": "(stereo not given)", "growth inhibition": "20.9% (inactive)"}
{"compound": "C=C1CCCCCCCCC/C=C/1SCCCSC", "growth inhibition": "26.4% (inactive)"}
{"compound": "CC1(C)C2CC=C(CCO)C1C2", "note": "(stereo not given)", "growth inhibition": "-5.8% (inactive)"}
{"compound": "CC(=O)c1ccc(N=C2C(=O)Nc3ccccc32)cc1", "growth inhibition": "15.8% (inactive)"}
{"compound": "C[N+]1(C)CCC(C(=O)c2ccccc2)CC1", "growth inhibition": "4.95% (inactive)"}
{"compound": "c1ccc(CNCc2ccccc2)cc1", "growth inhibition": "3.8% (inactive)"}
{"compound": "COc1cc(CCNC(=O)CC(C)C)ccc1OCc1ccccc1", "growth inhibition": "-27% (inactive)"}
{"compound": "O=C(Cl)CCc1ccnc2ccccc12", "growth inhibition": "3.25% (inactive)"}
{"compound": "Cc1nc2ccc(Cl)c(Cl)c2s1", "growth inhibition": "-16.3% (inactive)"}
{"compound": "CC(C)[C@H]1CC[C@@](C)(C(=O)O)C1", "growth inhibition": "7.5% (inactive)"}
{"compound": "CC(C)CCOC(=O)c1ccc(C(C)C)cc1", "growth inhibition": "9.85% (inactive)"}
{"compound": "COc1cccc(/C(Cl)=C(\\C=O)c2cccc(OC)c2)c1", "growth inhibition": "19.1% (inactive)"}
{"compound": "O=[N+]([O-])c1ccc(OP2(Oc3ccc([N+](=O)[O-])cc3)=NP(Oc3ccc([N+](=O)[O-])cc3)(Oc3ccc([N+](=O)[O-])cc3)=NP(Oc3ccc([N+](=O)[O-])cc3)(Oc3ccc([N+](=O)[O-])cc3)=NP(Oc3ccc([N+](=O)[O-])cc3)(Oc3ccc([N+](=O)[O-])cc3)=N2)cc1", "growth inhibition": "-7.9% (inactive)"}
{"compound": "O=C(O)NC(c1ccccc1)C(NC(=O)c1ccccc1)c1ccccc1", "note": "(stereo not given)", "growth inhibition": "-4.1% (inactive)"}
{"compound": "FC1(F)C(F)(F)C(F)(F)C2(F)C(F)(F)C(F)(F)C(F)(F)C(F)(F)C2(F)C1(F)F", "note": "(stereo not given)", "growth inhibition": "-21.2% (inactive)"}
{"compound": "CCC(C)(O)CCC(C)(O)CC", "note": "(stereo not given)", "growth inhibition": "5.4% (inactive)"}
